Reference: PubChem BioAssay (NCATS)
Records with an inconclusive call do not appear. Active and inactive are the calls of the source. Calls come from the whole dose curve; as a rule, active = well fitted inhibition curve with a large enough effect; inconclusive = small, poorly fitted or top-dose-only effect; inactive = flat fitted curve, though single readings scatter. *1 amine or outer side, *2 acyl side, *3 side chain or, on linkers, in order; H or OH if unused. Where a SMILES comes first, the peptide text is derived from it. [ ]: non-standard residue; d: D form. X4 = CC(C)=CCc1cc(C(O)C(N[*:1])C(=O)[*:2])ccc1O

Assay: Primary qHTS for inhibitors of nuclear receptor binding SET domain protein 2 (NSD2) in an isogenic RCH-ACV NSD2 p.E1099K mutant (9B) (AID 1645876); note: nearly all actives have a fitted effect of over 70% in size
Conditions: RCH-ACV (leukaemia line) NSD2 E1099K (9B) viability, CellTiter-Glo, 72 h; series mostly up to 44.9 µM; activity change, negative = viability loss: at the top concentration
% is set by controls: 0 for no effect and ±100 for the full control effect; potency is the fitted concentration of half-maximal effect.

| SMILES | activity change, negative = viability loss | outcome | Potency |
| --- | --- | --- | --- |
| O=C(Nc1ccn[nH]1)c1c(F)cccc1F | -2.7% (inactive) | – | – |
| C/C(=C\CCC(C)CCO)C(=O)O[C@@H]1[C@@H](O)[C@H](OC2OC=C(C(=O)O)C3CCC(C)(O)C23)O[C@H](CO)[C@H]1O (some centres undefined) | -6.04% [at 17.3 µM] (inactive) | – | – |
| C/C(=C\CCC(C)CCO)C(=O)OC1(C)CCC2C(C(=O)O)=COC(OC3OC(CO)C(O)C(O)C3O)C21 (centres undefined) | -0.0528% [at 17.3 µM] (inactive) | – | – |
| CC1=CC(=O)C(=C(C)C)CC2C1CCC2(C)O (centres undefined) | -14.1% (inactive) | – | – |
| CC1=CC2C(CC1OC1OC(CO)C(O)C(O)C1O)C(C)CC(=O)C2C(C)C (centres undefined) | -5.4% (inactive) | – | – |
| CC1(C)CC[C@]2(C(=O)O[C@@H]3O[C@H](CO[C@@H]4O[C@H](CO)[C@@H](O)[C@H](O)[C@H]4O[C@@H]4O[C@H](CO)[C@@H](O)[C@H](O)[C@H]4O)[C@@H](O)[C@H](O[C@@H]4O[C@H](CO)[C@@H](O)[C@H](O)[C@H]4O)[C@H]3O)CC[C@]3(C)C(=CCC4[C@@]5(C)CC[C@@H](O)[C@@](C)(C(=O)O[C@@H]6O[C@H](CO)[C@@H](O)[C@H](O)[C@H]6O)C5CC[C@]43C)[C@@H]2C1 (some centres undefined) | – | inactive [at 9.23 µM] | – |
| C=C[C@H]1[C@H](O[C@@H]2O[C@H](CO)[C@@H](O)[C@H](O)[C@H]2O)OC=C(C(=O)OC)[C@H]1CC(=O)O | -10.5% (inactive) | – | – |
| CC(=O)OC1CC2C3(C)CCC(OC(=O)CC(=O)O)C(C)(C)C3CCC2(C)C2(C)CCC(C3(C)CCC(=O)O3)C12 (centres undefined) | -2.52% [at 17.3 µM] (inactive) | – | – |
| O=C(OC1C=C(CO)C2C(OC3OC(CO)C(O)C(O)C3O)OC=CC12)c1ccc(O)cc1 (centres undefined) | – | inactive [at 17.3 µM] | – |
| COC1C(CO)OC(n2cnc3c(=O)[nH]cnc32)C1O (centres undefined) | -5.34% (inactive) | – | – |
| CC1(C)C2CC=C(COC3OC(COC4OCC(O)(CO)C4O)C(O)C(O)C3O)C1C2 (centres undefined) | -6.92% [at 17.3 µM] (inactive) | – | – |
| CC1CCC2(C(=O)O)CCC3(C)C(=CCC4C5(C)CCC(OC(=O)/C=C/c6ccccc6)C(C)(C)C5CCC43C)C2C1C (centres undefined) | -2.85% [at 17.3 µM] (inactive) | – | – |
| CC1(C)C[C@H](O)C[C@@]2(C)OC(=O)C=C12 | -13.2% [at 91.9 µM] (inactive) | – | – |
| CC1CCC2C(C)(C)[C@@H](O)CC[C@]2(C)C12Cc1c(O)cc3c(c1O2)CN(C(CCC(=O)O)C(=O)O)C3=O (some centres undefined) | -4.94% [at 17.3 µM] (inactive) | – | – |
| C[C@H](N)C(=O)N[C@@H](Cc1ccc(O)cc1)C(=O)N1CCC[C@H]1C(=O)NCC(=O)N[C@@H](CCCCN)C(=O)N[C@@H](Cc1ccccc1)C(N)=O | 0.961% [at 9.23 µM] (inactive) | – | – |
| C=C(C(=O)O)[C@H]1C[C@]2(C)[C@@H](O)CC[C@]23O[C@H]1C[C@@H]3C | – | inactive | – |
| Nc1nc2c(ncn2[C@@H]2O[C@@H]3COP(=O)(O)O[C@H]3[C@H]2O)c(=O)[nH]1 | -14.9% (inactive) | – | – |
| CCOC(=O)C(CCc1ccccc1)NC1CSC(c2cccs2)CN(CC(=O)O)C1=O (centres undefined) | -2.02% (inactive) | – | – |
| CC1OC(OC2C(OC3C(O[C@H]4CC[C@@]5(C)C(CC[C@]6(C)C5C(=O)C=C5C7CC(C)(C)CC(O)[C@]7(C)CC[C@]56C)C4(C)C)OC(C(=O)O)C(O)C3O)OCC(O)C2O)C(O)C(O)C1O (some centres undefined) | -6.05% [at 9.23 µM] (inactive) | – | – |
| C[C@@H]1O[C@@H](O[C@H]2[C@H](O[C@H]3CC[C@@]4(C)C(CC[C@]5(C)C4CC=C4[C@@H]6CC(C)(C)CC[C@]6(C(=O)O[C@@H]6OC[C@H](O)[C@H](O)[C@H]6O[C@@H]6O[C@@H](C)[C@H](O[C@@H]7O[C@H](CO)[C@@H](O)[C@H](O)[C@H]7O)[C@H](O)[C@H]6O)[C@H](O)C[C@]45C)C3(C)C)O[C@H](CO)[C@@H](O[C@@H]3OC[C@@H](O)[C@H](O)[C@H]3O)[C@@H]2O)[C@H](O)[C@H](O)[C@H]1O (some centres undefined) | -6.56% [at 9.23 µM] (inactive) | – | – |

| SMILES | activity change, negative = viability loss | outcome | Potency |
| --- | --- | --- | --- |
| Cc1ccc(C(=O)N(CCCN)C(c2nc3cc(Cl)ccc3c(=O)n2Cc2ccccc2)C(C)C)cc1 (centres undefined) | – | – | 0.0058 µM (active) |
| CC[C@]1(O)CC2CN(CCc3c([nH]c4ccccc34)[C@@](C(=O)OC)(c3cc4c(cc3OC)N(C=O)[C@H]3[C@@](O)(C(=O)OC)[C@H](OC(C)=O)[C@]5(CC)C=CCN6CC[C@]43[C@@H]65)C2)C1 (some centres undefined) | – | – | 0.0064 µM (active) |
| OC[C@H]1O[C@@H](O[C@H]2[C@H](OCc3ccccc3)O[C@H](CO[C@@H]3OC[C@@H](O)[C@H](O)[C@H]3O)[C@@H](O)[C@@H]2O)[C@H](O)[C@@H](O)[C@@H]1O | -2.8% [at 17.3 µM] (inactive) | – | – |
| C[C@@H]1CC[C@@]2(OC1)O[C@H]1C[C@H]3[C@@H]4CC=C5C[C@@H](O)CC[C@]5(C)[C@H]4CC[C@]3(C)[C@H]1[C@@H]2C | -8.61% [at 17.3 µM] (inactive) | – | – |
| COc1ccc(C(=O)n2c(C)c(Cc3cccc(O[C@@H](C)C(=O)O)c3)c3cc(OC(F)(F)F)ccc32)cc1 | -16.5% (inactive) | – | – |
| CC1CC[C@]2(C(=O)O)CC[C@]3(C(=O)O)C(=CCC4[C@@]5(C)CC[C@H](OC6OC(C)C(O)C(OC7OC(CO)C(O)C(O)C7O)C6O)C(C)(C)C5CC[C@]43C)C2C1C (some centres undefined) | -6.96% [at 17.3 µM] (inactive) | – | – |
| CC(=O)C1=C(C)N(c2cccc(C(F)(F)F)c2)C(=O)N[C@H]1c1ccc(C#N)nc1 | -10.2% [at 9.23 µM] (inactive) | – | – |
| Cc1ccc(NC(=O)c2ccc(CN3CC[C@H](N(C)C)C3)c(C(F)(F)F)c2)cc1Nc1nccc(-c2cncnc2)n1 | – | – | 8.11 µM (active) |
| C=CC(=O)N1CCN(C(=O)CNc2cc(I)c(Cl)cc2O)CC1 | – | – | 5.15 µM (active) |
| COC(=O)/C=C/C12COC(C)(C)C1C(O)C(OC(C)=O)C1(C)C2CCC2(C)C(c3ccoc3)OC(=O)C3OC321 (centres undefined) | 3.48% [at 17.3 µM] (inactive) | – | – |
| CC(C)c1ccc2c(c1)C(=O)CC1[C@@](C)(C(=O)O)CCC[C@]21C (some centres undefined) | -13.8% (inactive) | – | – |
| O=C1OCc2cc3cccc(O[C@@H]4O[C@H](CO)[C@@H](O)[C@H](O)[C@H]4O)c3c(O)c21 | – | inactive | – |
| CC1COC2(OC3CC4C5CC(O[C@@H]6O[C@H](C)[C@@H](O[C@@H]7O[C@@H](C)[C@H](O)[C@@H](O)[C@H]7O)[C@H](O)[C@H]6O)C6CC(O)CCC6(C)C5CCC4(C)C3C2C)C(O)C1 (some centres undefined) | – | inactive [at 17.3 µM] | – |
| C[C@H](C/C=C/C(C)(C)O)[C@H]1CC[C@@]2(C)[C@@H]3[C@@H](O[C@@H]4O[C@H](CO)[C@@H](O)[C@H](O)[C@H]4O)C=C4C(CC[C@H](O)C4(C)C)[C@]3(C=O)CC[C@]12C (some centres undefined) | -12.7% [at 17.3 µM] (inactive) | – | – |
| COc1cc(O)c2c(c1)C1=CC(O)C(O)CC1(C)OC2=O (centres undefined) | -16.3% (inactive) | – | – |
| O=C(OC[C@H]1O[C@H](O[C@]2(CO)O[C@H](CO)[C@@H](O)[C@@H]2O)[C@H](O)[C@@H](O)[C@@H]1O)c1ccccc1 | – | inactive [at 17.3 µM] | – |
| CC(C)=CCc1cc(C(O)C2NC(=O)CNC(=O)C(Cc3c[nH]c4ccccc34)NC(=O)C3CCCN3C(=O)CNC(=O)C(C(C)C)NC(=O)CNC2=O)ccc1O (centres undefined) (cyclo(G[X4]GVGPW); configuration not given here) | -11.5% [at 9.23 µM] (inactive) | – | – |
| CCCC(=O)NCCc1csc(-c2ccc(Cl)cc2)n1 | – | – | 12.9 µM (active) |
| C[C@@H]1O[C@@H](O[C@H]2[C@H](O[C@H]3[C@H](O)[C@@H](C(=O)O)O[C@@H](O[C@H]4CC[C@@]5(C)C(CC[C@]6(C)C5CC[C@]57OC[C@@]8(CCC(C)(C)CC85)[C@H](O)C[C@]76C)C4(C)C)[C@@H]3O[C@@H]3O[C@H](CO)[C@@H](O[C@@H]4OC[C@@H](O)[C@H](O)[C@H]4O)[C@H](O)[C@H]3O)O[C@H](CO)[C@H](O)[C@@H]2O)[C@H](O)[C@H](O)[C@H]1O (some centres undefined) | 0.445% [at 9.23 µM] (inactive) | – | – |
